According to ChEMBL document CHEMBL4513216, “Probing the Open Global Health Chemical Diversity Library for Multistage-Active Starting Points for Next-Generation Antimalarials” (ACS Infect Dis, 2020):
Screen size: about 69,000 compounds; about 8,600 (12%) showed an effect of 50% or more. The full list was thinned out, with strong results kept by preference.

system: Plasmodium berghei; experiment: Screen against P. berghei liver stage (PbLuc), transformed with Luciferase, at 10uM; format: functional, HepG2; conditions: tested at 10 uM

How did the INHIBITION turn out when `CCCN1C(=O)c2ccccc2C1OC` (centres undefined) was run?
The INHIBITION was 28.7%.

For `CCOc1ccc2ccccc2c1CNCC1CCNCC1`, which INHIBITION is on record?
The INHIBITION was 49.2%.

For `CCCNC(=O)COc1cc(C)c2c(C)nn(-c3ccc(C)cc3)c2n1`, which INHIBITION is on record?
The INHIBITION was 15.4%.

How did the INHIBITION turn out when `CC(=O)N1CCCCC1c1nc(N)ncc1-c1ccccc1` (centres undefined) was run?
Its INHIBITION is 38.1%.

How did the INHIBITION turn out when `C=C(C)COCCNC(=O)Nc1cccc(Cn2nc(C)nc2C)c1` was run?
Its INHIBITION is 62.8%.

Which INHIBITION does the source give for `COCCC(=O)NCc1ccc(-c2ccccc2C(=O)O)cn1` here?
Its INHIBITION is 5.23%.

With `Cc1nn(C)c2cnn(Cc3ccc(C(=O)N4CCN(C)CC4)o3)c12` as the molecule, how does the INHIBITION read?
Its INHIBITION is 65.6%.

With `Cc1nn(CCCNC(=O)C2CCN(S(C)(=O)=O)CC2)c(Cl)c1Cl` as the molecule, how does the INHIBITION read?
Its INHIBITION is 14.8%.

With `Cn1ccc(NCc2cc3cc(F)ccc3o2)n1` as the molecule, how does the INHIBITION read?
Its INHIBITION is -18%.

For `CCN(CC)Cc1cn2c(n1)CN(C(=O)c1cnccn1)CC2`, which INHIBITION is on record?
Its INHIBITION is 37%.

For `CCNC(=O)[C@@H]1C[C@@H](NC(=O)c2ccc(C)cc2O)CN1CCCSC`, which INHIBITION is on record?
The INHIBITION was 15.9%.

Which INHIBITION does the source give for `Cc1cc(C(=O)NC(C)CC(=O)c2cccs2)n(C)n1` (centres undefined) here?
Its INHIBITION is -18.8%.

For `c1cc(CN2CCc3cncnc3C2)c2c(c1)OCCO2`, which INHIBITION is on record?
The INHIBITION was 41.6%.

Which INHIBITION does the source give for `Cc1nnsc1C(=O)NCc1cccnc1N(C)C` here?
The INHIBITION was 51.5%.

For `CN(Cc1ccc(N2CCOCC2)cc1)Cc1noc(C(C)(C)C)n1`, which INHIBITION is on record?
The INHIBITION was -8.51%.

With `Cn1cc(NC(=O)N2CCC(Cc3ccccc3)CC2)ccc1=O` as the molecule, how does the INHIBITION read?
Its INHIBITION is 20.45%.

With `O=C(CCN1CCOCC1)Nc1cccc(CNCc2ccsc2)c1` as the molecule, how does the INHIBITION read?
Its INHIBITION is -1.79%.

With `CNc1cncc(C2CCCN2C(=O)Cn2c(=O)oc3ccccc32)n1` (centres undefined) as the molecule, how does the INHIBITION read?
The INHIBITION was 23.4%.

How did the INHIBITION turn out when `Cc1cc(C)n(-c2ccc(C(=O)NCC(c3cccs3)N(C)C)cc2)n1` (centres undefined) was run?
Its INHIBITION is 30%.

How did the INHIBITION turn out when `CCc1cnc(COc2ccc(OC3CCCCNC3=O)cc2)o1` (centres undefined) was run?
Its INHIBITION is 78.4%.

`Cc1nc(C2(O)CCCNCC2)sc1CCOc1ccc(F)c(F)c1` (centres undefined) was tested. Which INHIBITION did it give?
Its INHIBITION is 46%.

Which INHIBITION does the source give for `Nc1nc(N)c2c(n1)OC1(CCCN(Cc3nccs3)CC1)C2` (centres undefined) here?
Its INHIBITION is 10.25%.

For `Cc1n[nH]c(SCC(=O)NC(c2ccncc2)C(C)C)n1` (centres undefined), which INHIBITION is on record?
The INHIBITION was 50.1%.

Which INHIBITION does the source give for `COc1ccc(N2CCC(N(C)C(=O)Nc3ccncc3)CC2)cc1` here?
The INHIBITION was 52.8%.

With `COc1ccc(Cl)cc1CS(=O)(=O)Cc1nc(C)no1` as the molecule, how does the INHIBITION read?
Its INHIBITION is 60.4%.

How did the INHIBITION turn out when `CN1CCC(Cc2noc(-c3cccc(Oc4ncccn4)c3)n2)CC1` was run?
The INHIBITION was -0.529%.

Which INHIBITION does the source give for `NCC(=O)N1CCCC1c1n[nH]cc1-c1ccccc1F` (centres undefined) here?
The INHIBITION was 10.9%.

`Cc1ccc(-n2ccnc2-c2cn(C3CCNCC3)nn2)c(Cl)c1` was tested. Which INHIBITION did it give?
The INHIBITION was 45.8%.

Which INHIBITION does the source give for `CC(=O)N1CCN(Cc2ccc(OCc3nccn3C)cc2)CC1` here?
The INHIBITION was 1.78%.

For `CNC(=O)c1cccc(CNC(C)c2cc(Cl)ccc2OC)c1` (centres undefined), which INHIBITION is on record?
The INHIBITION was 18.9%.

Which INHIBITION does the source give for `CCn1cc(CN2CCC3(CC2)c2ccccc2CC3O)cn1` (centres undefined) here?
Its INHIBITION is 2.7%.

How did the INHIBITION turn out when `O=C(C1CCOCC1)N1CC[C@H](O)[C@@H]1Cc1cccnc1` was run?
The INHIBITION was 37.6%.

For `Nc1nc(N)c2c(n1)OC1(CCN(C(=O)CC3CCNCC3)CC1)C2`, which INHIBITION is on record?
Its INHIBITION is -13.13%.

With `O=C(C1CCCC1)N1CC2(CCNC2)OCc2ccccc21` (centres undefined) as the molecule, how does the INHIBITION read?
Its INHIBITION is 11%.

For `Cc1cc(CC(=O)NC2CCCN(c3ccccc3Cl)C2=O)n[nH]1` (centres undefined), which INHIBITION is on record?
Its INHIBITION is 8.44%.

For `COc1ccc(CNc2cc(-c3nc(C)no3)ccn2)c(OC)c1`, which INHIBITION is on record?
Its INHIBITION is 6.61%.

`COc1c(CNC2CCCOc3ccc(F)cc32)c(C(C)C)nn1C` (centres undefined) was tested. Which INHIBITION did it give?
Its INHIBITION is 0.914%.

For `CN(C)c1nccc(-c2c[nH][nH]c2=O)n1`, which INHIBITION is on record?
The INHIBITION was 42.6%.

How did the INHIBITION turn out when `CCCS(=O)(=O)N1Cc2ccnn2CC(c2nc(C)no2)C1` (centres undefined) was run?
Its INHIBITION is 28.2%.

`COc1ccc(C2(C(=O)NCc3c(C)ncc4c3CCNC4)CC2)cc1` was tested. Which INHIBITION did it give?
The INHIBITION was 44.3%.

`O=C(CN1CCCC(Cn2cncn2)C1)NCCC1=CCCCC1` (centres undefined) was tested. Which INHIBITION did it give?
Its INHIBITION is 37.9%.

Which INHIBITION does the source give for `CC(C)(C)OC(=O)N1CCN(c2cccnc2)CC1C(=O)O` (centres undefined) here?
The INHIBITION was 20.2%.

`CC(C)c1ncc(CN2CCC(O)(c3ccccc3F)CC2)cn1` was tested. Which INHIBITION did it give?
The INHIBITION was 33.04%.

How did the INHIBITION turn out when `Cc1ccc2oc(SCC(=O)NC(C)(C)C)nc2n1` was run?
The INHIBITION was 49.1%.

With `Cc1cc(C(=O)N2CCN(c3nc4c(C)cccc4s3)CC2)no1` as the molecule, how does the INHIBITION read?
Its INHIBITION is 24.7%.

With `COc1cccc(OCCCc2cncc(C(N)=O)c2)c1` as the molecule, how does the INHIBITION read?
Its INHIBITION is -10.3%.

For `CC(=O)N1N=C(c2cccs2)OC1C(=O)Nc1ccccc1` (centres undefined), which INHIBITION is on record?
Its INHIBITION is -4.32%.

With `CC(C)OCCOCc1cccc(NC(=O)NCc2cnn(C)c2)c1` as the molecule, how does the INHIBITION read?
The INHIBITION was 50.4%.

Which INHIBITION does the source give for `CC(C)CNC(=O)Cn1ccc2ccccc21` here?
Its INHIBITION is 25.7%.

`CCc1cc(-c2ccnc3c2ccn3C)nc(N2CCOCC2)n1` was tested. Which INHIBITION did it give?
The INHIBITION was 51.5%.

With `Cn1cnc2c1C(COCC1CCOCC1)CN(C(=O)c1ccco1)C2` (centres undefined) as the molecule, how does the INHIBITION read?
The INHIBITION was 64.9%.

`c1cnc2c(CN3CCCCC3c3ccncn3)cnn2c1` (centres undefined) was tested. Which INHIBITION did it give?
The INHIBITION was 16.5%.

How did the INHIBITION turn out when `c1ccc(OCCNC2=NCCCN2)cc1` was run?
Its INHIBITION is 77.9%.

How did the INHIBITION turn out when `Cc1nc(Cc2ccccc2)nc2sc(C(=O)O)c(C)c12` was run?
The INHIBITION was 53.1%.
